Laboratory results published in PubChem BioAssay (NCATS).
Records with an inconclusive call do not appear. Active and inactive are the calls of the source. Calls come from the whole dose curve; as a rule, active = well fitted curve in the direction sought with a large enough effect; inconclusive = small, poorly fitted or top-dose-only effect, or another doubt; inactive = no such curve, though single readings can be large; an effect the other way counts as inactive or inconclusive.

Legend:
[1] = target: Rap guanine nucleotide exchange factor 3 (Homo sapiens) (UniProt O95398); test: Confirmatory qHTS for antagonist of cAMP-regulated guanine nucleotide exchange factor 3 (EPAC1) (AID 1645880); note: nearly all actives have a fitted effect of over 55% in size; note: potency is the fitted concentration of half-maximal effect
Method in brief: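 Nucleotide exchange uses 100 nM EPAC1, 250 nM RAP1B-BODIPY-GDP and 50 uM GDP, with compounds in a concentration-titration series. After 5 min at room temperature, fluorescence (480 nm ex/540 nm em) is read every 5 min for 30 min. Data are normalized to control ATA and DMSO.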

[2] = target: Rap guanine nucleotide exchange factor 3 (Homo sapiens) (UniProt O95398); test: Confirmatory qHTS for agonist of cAMP-regulated guanine nucleotide exchange factor 3 (EPAC1) (AID 1645881);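 note: EPAC1 catalysed release of BODIPY-GDP from Rap1B seen as fluorescence loss; 100% = effect of cAMP agonist control; nearly all actives have a fitted effect of over 75% in size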
[3] = target: Rap guanine nucleotide exchange factor 4 (Homo sapiens) (UniProt Q8WZA2); test: Confirmatory qHTS for agonist of cAMP-regulated guanine nucleotide exchange factor 4 (EPAC2) (AID 1645884);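 note: nucleotide exchange releases bodipy-GDP from Rap1 and this lowers its fluorescence; % is set by controls: 0 for no effect and ±100 for the full control effect; nearly all actives have a fitted effect of over 65% in size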
[4] = target: Rap guanine nucleotide exchange factor 4 (Homo sapiens) (UniProt Q8WZA2); test: Confirmatory qHTS for antagonist of cAMP-regulated guanine nucleotide exchange factor 4 (EPAC2) (AID 1645885); note: nearly all actives have a fitted effect of over 25% in size; note: potency is the fitted concentration of half-maximal effect; for activity change, negative = inhibition: % is set by controls: 0 for no effect and ±100 for the full control effect
[5] = target: Rap guanine nucleotide exchange factor 3 (Homo sapiens) (UniProt O95398); test: Counterscreen qHTS for antagonist of cAMP-regulated guanine nucleotide exchange factor 3 (EPAC1) (AID 1645888);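 note: fluorescence loss as bound BODIPY-GDP is released from Rap1B; % of control where 0% means no effect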
Method in brief: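 Measured: fluorescence of BODIPY-GDP bound to Rap1B, which falls as exchange proceeds. Conditions include 50 uM competing GDP, 5 and 30 min reads, and a later cAMP challenge for antagonist detection.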

Rap guanine nucleotide exchange factor 4 (Homo sapiens), sequence (Q8WZA2 whole entry, looked up): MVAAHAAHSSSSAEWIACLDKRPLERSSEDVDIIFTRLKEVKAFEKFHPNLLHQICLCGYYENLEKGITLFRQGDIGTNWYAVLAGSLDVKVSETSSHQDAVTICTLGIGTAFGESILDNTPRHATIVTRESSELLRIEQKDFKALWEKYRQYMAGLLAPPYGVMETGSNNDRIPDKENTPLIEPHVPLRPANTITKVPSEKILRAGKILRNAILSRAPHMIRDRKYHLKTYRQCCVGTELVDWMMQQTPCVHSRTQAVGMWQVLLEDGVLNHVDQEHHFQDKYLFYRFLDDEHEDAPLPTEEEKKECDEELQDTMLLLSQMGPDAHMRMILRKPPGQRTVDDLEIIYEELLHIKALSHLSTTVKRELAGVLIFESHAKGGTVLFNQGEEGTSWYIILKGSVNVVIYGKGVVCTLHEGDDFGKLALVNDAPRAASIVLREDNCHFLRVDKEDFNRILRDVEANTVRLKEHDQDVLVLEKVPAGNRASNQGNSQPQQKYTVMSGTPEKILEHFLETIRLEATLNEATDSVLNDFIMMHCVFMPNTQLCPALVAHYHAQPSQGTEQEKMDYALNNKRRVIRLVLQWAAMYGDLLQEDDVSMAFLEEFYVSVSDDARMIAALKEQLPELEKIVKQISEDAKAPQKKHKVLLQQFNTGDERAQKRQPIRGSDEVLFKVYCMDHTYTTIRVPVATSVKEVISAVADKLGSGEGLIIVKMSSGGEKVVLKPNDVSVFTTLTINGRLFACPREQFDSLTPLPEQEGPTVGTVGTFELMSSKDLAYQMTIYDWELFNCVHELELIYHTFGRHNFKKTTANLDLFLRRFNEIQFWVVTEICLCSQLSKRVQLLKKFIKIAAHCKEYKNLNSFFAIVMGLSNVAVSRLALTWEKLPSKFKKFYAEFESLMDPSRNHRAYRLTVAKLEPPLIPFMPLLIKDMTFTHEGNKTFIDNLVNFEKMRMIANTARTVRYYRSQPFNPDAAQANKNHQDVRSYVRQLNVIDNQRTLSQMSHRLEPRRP
Rap guanine nucleotide exchange factor 3 (Homo sapiens), sequence (O95398 whole entry, looked up): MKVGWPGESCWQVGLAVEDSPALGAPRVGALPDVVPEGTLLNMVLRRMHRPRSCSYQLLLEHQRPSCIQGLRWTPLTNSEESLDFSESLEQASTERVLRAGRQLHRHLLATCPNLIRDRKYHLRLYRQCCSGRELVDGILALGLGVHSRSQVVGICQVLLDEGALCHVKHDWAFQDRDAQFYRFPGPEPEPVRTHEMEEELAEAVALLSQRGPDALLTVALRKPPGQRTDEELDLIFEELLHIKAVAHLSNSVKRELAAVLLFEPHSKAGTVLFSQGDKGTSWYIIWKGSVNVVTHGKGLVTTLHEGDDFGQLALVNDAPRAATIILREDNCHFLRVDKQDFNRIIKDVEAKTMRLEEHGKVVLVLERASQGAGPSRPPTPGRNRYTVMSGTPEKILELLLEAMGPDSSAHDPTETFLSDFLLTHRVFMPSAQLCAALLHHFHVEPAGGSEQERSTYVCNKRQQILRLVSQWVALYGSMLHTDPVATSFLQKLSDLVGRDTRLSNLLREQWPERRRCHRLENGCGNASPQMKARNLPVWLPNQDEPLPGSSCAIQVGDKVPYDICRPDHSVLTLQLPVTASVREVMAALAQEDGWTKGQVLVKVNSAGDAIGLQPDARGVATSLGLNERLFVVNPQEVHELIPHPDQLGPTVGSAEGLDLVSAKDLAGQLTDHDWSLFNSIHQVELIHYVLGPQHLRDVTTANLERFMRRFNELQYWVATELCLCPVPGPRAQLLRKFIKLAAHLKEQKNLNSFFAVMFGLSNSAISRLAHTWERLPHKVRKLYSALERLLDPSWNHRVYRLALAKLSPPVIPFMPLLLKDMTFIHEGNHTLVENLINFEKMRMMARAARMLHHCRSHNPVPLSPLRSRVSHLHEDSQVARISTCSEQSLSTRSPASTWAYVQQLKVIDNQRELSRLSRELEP

COc1ccc(C(=O)c2ccc(OC)c(OC)c2OC)cc1
inactive: Potency [1] | Potency [2] | Potency [3] | Potency [5]
active: Potency [4] 7.57 µM

COc1ccc(N2CCN(C(c3ccccc3F)c3sc4nc(-c5ccco5)nn4c3O)CC2)cc1 (stereo not given)
inactive: Potency [1] | Potency [2] | Potency [3] | Potency [4] | Potency [5]

N#CC(=Cc1ccc(-c2ccccc2)cc1)C(=O)c1ccccc1
active: Potency [1] 39.8 µM
inactive: Potency [2] | activation [3] 0.543% [at 17.1 µM, percent relative to cAMP agonist control] | Potency [4] | activity change, negative = inhibition [5] -16.6% [at 30.8 µM]

Cc1occc1-c1nnc(SCC(=O)Nc2c(F)cccc2F)n1C
inactive: Potency [1] | Potency [2] | Potency [3] | Potency [4] | Potency [5]

Oc1ccc(-c2csc(Nc3cccnc3)n2)cc1
inactive: Potency [1] | Potency [2] | activation [3] 0.321% [at 17.1 µM, percent relative to cAMP agonist control] | Potency [4] | activity change, negative = inhibition [5] -8.51% [at 30.8 µM]

Cc1cccc(Cn2c(SCc3ccc(C(=O)N4CCCCCC4)cc3)nc3ccncc32)c1
inactive: Potency [1] | Potency [2] | Potency [3] | Potency [4] | Potency [5]

CCOc1ncccc1C(=O)Nc1ccc(C)c(S(=O)(=O)N2CCCCCC2)c1
inactive: Potency [1] | Potency [2] | Potency [3] | Potency [4] | Potency [5]

COc1ccc(S(=O)(=O)N2CCOC23CCN(S(=O)(=O)c2cccs2)CC3)cc1
inactive: Potency [1] | Potency [2] | activation [3] 4.26% [at 17.1 µM, percent relative to cAMP agonist control] | Potency [4] | activity change, negative = inhibition [5] -10.2% [at 30.8 µM]

O=C(NCCC(=O)N(CCc1ccccc1)Cc1ccccc1)c1ccccc1Cl
inactive: Potency [1] | Potency [2] | activation [3] 0.223% [at 17.1 µM, percent relative to cAMP agonist control] | Potency [4] | activity change, negative = inhibition [5] -6.01% [at 30.8 µM]

COC(=O)c1ccccc1NC1=C/C(=N\S(=O)(=O)c2ccc(C(=O)O)cc2)c2ccccc2C1=O
inactive: Potency [2] | activation [3] 7.9% [at 17.1 µM, percent relative to cAMP agonist control] | Potency [4] | activity change, negative = inhibition [5] 14.1% [at 30.8 µM]
active: Potency [1] 22.4 µM

COc1ccc(OC)c(/C=C2\N=C(c3ccccc3)OC2=O)c1
inactive: Potency [1] | Potency [2] | Potency [3] | Potency [4] | Potency [5]

CCN(CC)c1ccc(Nc2nc(-c3cccnc3)cs2)cc1
inactive: Potency [1] | Potency [2] | Potency [3] | Potency [4] | Potency [5]

C=CCn1c(SCC(=O)Nc2sccc2C(N)=O)nc2sc(CC)cc2c1=O
inactive: Potency [1] | Potency [2] | activation [3] 6.26% [at 17.1 µM, percent relative to cAMP agonist control] | Potency [4] | activity change, negative = inhibition [5] -8.95% [at 30.8 µM]

Cc1ccccc1-c1nc(CS(=O)(=O)CC(=O)N(C)C2CCCCC2)c(C)o1
inactive: Potency [1] | Potency [2] | Potency [3] | Potency [4] | Potency [5]

Cn1c(=O)c2c(nc(N3CCOCC3)n2CCSc2ncccn2)n(C)c1=O
inactive: Potency [1] | Potency [2] | activation [3] 5.38% [at 17.1 µM, percent relative to cAMP agonist control] | activity change, negative = inhibition [5] -3.24% [at 30.8 µM]
active: Potency [4] 0.338 µM

O=C(OCc1ccc([N+](=O)[O-])cc1)c1cc(=O)c2ccccc2o1
inactive: Potency [1] | Potency [2] | Potency [3] | Potency [4] | Potency [5]

Oc1ccc(N=Cc2c(O)ccc3ccccc23)cc1
inactive: Potency [1] | Potency [2] | activation [3] 11.7% [at 17.1 µM, percent relative to cAMP agonist control] | Potency [4] | activity change, negative = inhibition [5] -17% [at 30.8 µM]

Clc1ccccc1Cn1c(-c2cccs2)nc2ccccc21
inactive: Potency [1] | Potency [2] | Potency [3] | Potency [4] | Potency [5]

COC(=O)c1ccc2nc(-c3ccc(C)cc3)c(Cc3ccc(C)cc3)n2c1
active: Potency [4] 37.9 µM
inactive: Potency [1] | Potency [2] | Potency [3] | Potency [5]

N#Cc1cc2c(=O)n3ccccc3nc2n(-c2nnc(SCc3ccccc3Cl)s2)c1=O
inactive: Potency [1] | Potency [2] | Potency [3] | Potency [4] | Potency [5]

Cc1sc(NC(=O)C2=COCCO2)nc1-c1ccc(Cl)cc1
inactive: Potency [1] | Potency [2] | Potency [3] | Potency [4] | Potency [5]

CCCOc1cccc(C2C(C(=O)c3cccs3)=C(O)C(=O)N2Cc2cccnc2)c1 (stereo not given)
inactive: Potency [1] | Potency [2] | activation [3] 2.94% [at 17.1 µM, percent relative to cAMP agonist control] | Potency [4] | activity change, negative = inhibition [5] -13.9% [at 30.8 µM]

O=C1OC(c2ccc3ccccc3c2O)(c2ccc3ccccc3c2O)c2ccccc21
inactive: Potency [2] | Potency [3] | Potency [4] | Potency [5]
active: Potency [1] 75.7 µM

COc1ccc(OCC(=O)NCCC2=CCCCC2)c([N+](=O)[O-])c1
inactive: Potency [1] | Potency [2] | activation [3] 7.73% [at 17.1 µM, percent relative to cAMP agonist control] | Potency [4] | activity change, negative = inhibition [5] -6.06% [at 30.8 µM]

COC(=O)c1c(SC)nc2ccccc2c1OCc1cccc(C)c1
inactive: Potency [1] | Potency [2] | Potency [3] | Potency [4] | Potency [5]

O=C(CCSc1nc2ccccc2o1)N1CCOCC1
inactive: Potency [1] | Potency [2] | activation [3] 0.888% [at 17.1 µM, percent relative to cAMP agonist control] | Potency [4] | activity change, negative = inhibition [5] -23.1% [at 30.8 µM]

O=C(Nc1cccs1)Nc1ccccc1Cl
inactive: Potency [1] | Potency [2] | activation [3] 6.52% [at 17.1 µM, percent relative to cAMP agonist control] | Potency [4] | activity change, negative = inhibition [5] 6.73% [at 30.8 µM]

CCOC(=O)c1sc(N2C(=O)C(O)=C(C(=O)c3ccco3)C2c2cccc([N+](=O)[O-])c2)nc1C (stereo not given)
active: Potency [1] 5.36 µM
inactive: Potency [2] | Potency [3] | Potency [4] | Potency [5]

O=C(/C=C/c1ccc2c(c1)OCO2)Nc1cc(S(=O)(=O)N2CCOCC2)ccc1N1CCOCC1
inactive: Potency [1] | Potency [2] | Potency [3] | Potency [4] | Potency [5]

Cc1ccc(CNC(=O)COc2ccccc2-c2ccccc2)cc1
inactive: Potency [1] | Potency [2] | activation [3] 2.73% [at 17.1 µM, percent relative to cAMP agonist control] | Potency [4] | activity change, negative = inhibition [5] 0.587% [at 30.8 µM]

O=C(/C=C/c1ccco1)c1cccc([N+](=O)[O-])c1
active: Potency [1] 42.6 µM
inactive: Potency [2] | Potency [3] | Potency [4] | Potency [5]

O=C1NC(=O)C(c2ccccc2)(c2ccccc2)N1S(=O)(=O)c1ccccc1
inactive: Potency [1] | Potency [2] | Potency [3] | Potency [4] | Potency [5]

C/C(=C\c1ccco1)CN1CCN(Cc2ccc(C)o2)C(CCO)C1 (stereo not given)
inactive: Potency [1] | Potency [2] | Potency [3] | Potency [4] | Potency [5]

COc1cc2c(C#N)c(N3CCCC3)nc(N)c2c(N)n1
active: Potency [1] 37.9 µM
inactive: Potency [2] | Potency [3] | Potency [4] | Potency [5]

CN1CCN(CCC(=O)Nc2ccc(Cl)cc2)CC1
inactive: Potency [1] | Potency [2] | Potency [3] | Potency [4] | Potency [5]

COc1ccc(OCc2nc3ccccc3n2Cc2ccccc2Cl)cc1
inactive: Potency [1] | Potency [2] | Potency [3] | Potency [4] | Potency [5]

COc1cccc(CNC(=O)CCCn2nc(C)c3c(C)n(-c4ccc(C)cc4)nc3c2=O)c1OC
inactive: Potency [1] | Potency [2] | Potency [3] | Potency [4] | Potency [5]

CC(C)(C)c1ccc(N=C2SCC(=O)N2Cc2cccs2)cc1
inactive: Potency [1] | Potency [2] | Potency [3] | Potency [4] | Potency [5]

Cc1cc(O)c(C(=O)/C=C/c2cccc([N+](=O)[O-])c2)c(=O)o1
inactive: Potency [2] | Potency [3] | Potency [4] | Potency [5]
active: Potency [1] 33.8 µM

C/C(=N\NC(=O)c1cc2ccccc2cc1O)c1cc2ccccc2o1
inactive: Potency [2] | Potency [3] | Potency [4] | Potency [5]
active: Potency [1] 37.9 µM

CC(C)O/C(=N\S(=O)(=O)c1ccc(Cl)cc1)c1ccccc1
active: Potency [4] 16.9 µM
inactive: Potency [1] | Potency [2] | Potency [3] | Potency [5]

Cc1cccc(C(=O)Nc2cccc(C(=O)N/N=C/c3cccc(C)n3)c2)c1
inactive: Potency [1] | Potency [2] | Potency [3] | Potency [4] | Potency [5]

N#Cc1c(NC(=O)c2ccccc2)sc2c1CCCCC2
inactive: Potency [1] | Potency [2] | activation [3] 10.4% [at 17.1 µM, percent relative to cAMP agonist control] | Potency [4] | activity change, negative = inhibition [5] 2.87% [at 30.8 µM]

Cc1c(C(=O)OCC(=O)N2CCCC2=O)oc2ccccc12
inactive: Potency [1] | Potency [2] | Potency [3] | Potency [4] | Potency [5]

CC(C)CN(C(=O)CC1OC(=O)c2ccccc21)c1c(N)n(Cc2ccccc2)c(=O)[nH]c1=O (stereo not given)
inactive: Potency [1] | Potency [2] | Potency [3] | Potency [4] | Potency [5]

COc1ccc(Br)cc1CNC(=O)c1ccc2nc(C(C)C)oc2c1
inactive: Potency [1] | Potency [2] | Potency [3] | outcome [4] inactive [at 12.7 µM] | Potency [5]

CCOc1ccc(CN2C(=O)c3ccccc3Sc3ccc(C(=O)NCc4ccc5c(c4)OCO5)cc32)cc1
inactive: Potency [1] | Potency [2] | Potency [3] | outcome [4] inactive [at 12.7 µM] | Potency [5]

CS(=O)(=O)c1cccc(C(=O)OCC(=O)c2ccc3c(c2)OCCO3)c1
inactive: Potency [1] | Potency [2] | activation [3] 8.5% [at 17.1 µM, percent relative to cAMP agonist control] | Potency [4] | activity change, negative = inhibition [5] -4.85% [at 30.8 µM]

CC(C)(C)n1cnc2cc(NCc3ccccc3Cl)ccc21
active: Potency [1] 84.9 µM
inactive: Potency [2] | Potency [3] | Potency [4] | Potency [5]
